Test systems include SR leukemia; RPMI-8226 leukemia; OVCAR-8 ovarian; OVCAR-5 ovarian; SK-OV-3 ovarian; IGROV1 ovarian; OVCAR-3 ovarian; HS 578T breast; NCI/ADR-RES ovarian; OVCAR-4 ovarian.
What all share (assay): NCI-60 one-dose screen, 48 h (100 = growth as untreated, 0 = no growth, -100 = all killed)
Holding throughout (conditions): 10 µM

Each structure is given as a SMILES string. This is part of a sample that, as a whole, favours compounds with a hit. Of some 83,000 tested, about 20% had one in any assay.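 Single-concentration screen, 48 h exposure, 96-well plates. Endpoint: percent growth. Below 10 = active.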 Unmarked numbers belong to inactive results. Activity calls are given as the source filed them.

For 16 molecules, growth results are on record in PubChem BioAssay (NCI).

`Clc1ccc(C2=NN=C3C(Cc4ccccc4)=Nc4ccccc4N3C2)cc1`: the growth in the experiment on SR leukemia was 25.4%; in the experiment with RPMI-8226 leukemia it was 49.4%; with OVCAR-8 ovarian, 75.5%; in the experiment on OVCAR-5 ovarian, 90%; in the experiment with SK-OV-3 ovarian, 112%; in the experiment on IGROV1 ovarian it was 83.8%. Moreover, the results for the growth in the experiment with OVCAR-3 ovarian, with HS 578T breast and with NCI/ADR-RES ovarian were 65.8%, 90.1% and 74.4%, respectively.

As to `CN1CCN(CCCn2c(=O)c3sc4ncccc4c3n3nnc(-c4ccccc4)c23)CC1`, the growth in the experiment with SR leukemia was -38% (active); with RPMI-8226 leukemia, -2.66% (active); in the experiment with OVCAR-8 ovarian it was 16.9%; in the experiment with OVCAR-5 ovarian it was 59.3%; with OVCAR-4 ovarian, -29% (active); in the experiment with HS 578T breast, -12.2% (active). Moreover, the growth with NCI/ADR-RES ovarian was 33.1%.

As for `COc1cc2c(cc1NC(=O)C(F)(F)F)-c1ccc(NC(=O)C(F)(F)F)cc1C2`, the growth in the experiment with SR leukemia was 107%; in the experiment on RPMI-8226 leukemia, 103%; in the experiment with OVCAR-8 ovarian, 96.8%; in the experiment with OVCAR-5 ovarian it was 99%; in the experiment with SK-OV-3 ovarian, 54.7%; in the experiment with IGROV1 ovarian it was 103%. The growth with OVCAR-3 ovarian was 108%; with HS 578T breast, 77.8%; with NCI/ADR-RES ovarian it was 93.3%.

For the molecule `COc1cc(-c2nc3ccccc3o2)cc(CN2CCCCC2)c1O`, the growth in the experiment with SR leukemia was 31.7%; with RPMI-8226 leukemia it was 45.1%; in the experiment on OVCAR-8 ovarian, 71.1%; in the experiment on OVCAR-5 ovarian, 110%; in the experiment on SK-OV-3 ovarian, 118%; in the experiment on IGROV1 ovarian, 82.1%. For the same molecule, the growth was 59% in the experiment on OVCAR-3 ovarian, 60.3% in the experiment on HS 578T breast and 79.7% in the experiment with NCI/ADR-RES ovarian.

Turning to `Clc1nc2ccc(Br)cc2cc1-c1nc2ccccc2[nH]1`, the growth in the experiment with SR leukemia was 92.3%; in the experiment on RPMI-8226 leukemia, 70.4%; in the experiment with OVCAR-8 ovarian, 88.2%; in the experiment with OVCAR-5 ovarian it was 108%; in the experiment on OVCAR-4 ovarian, 65.3%; in the experiment on IGROV1 ovarian, 80.1%. For the same molecule, the growth in the experiment with OVCAR-3 ovarian is 95.5%; in the experiment with HS 578T breast, 47.8%; in the experiment on NCI/ADR-RES ovarian, 92.9%.

Consider `COc1ccc2nc3cc(Cl)ccc3c(NCCCNCCO)c2c1`, for which the growth with SR leukemia is -8.29% (active); with RPMI-8226 leukemia it was -12.1% (active); in the experiment with OVCAR-8 ovarian, -23.2% (active); in the experiment with OVCAR-5 ovarian, -9.73% (active); with OVCAR-4 ovarian, -35.9% (active); in the experiment with IGROV1 ovarian it was 2.85% (active). The growth in the experiment with HS 578T breast was 6.23% (active); in the experiment on NCI/ADR-RES ovarian, 62.4%.

`COc1cc(Cc2cc(-c3ccccc3)n[nH]c2=O)cc(OC)c1OC`: the growth is 25% with SR leukemia; 53.5% in the experiment with RPMI-8226 leukemia; 75.2% in the experiment on OVCAR-8 ovarian; 93.1% in the experiment with OVCAR-5 ovarian; 70.1% with OVCAR-4 ovarian; 63.3% with IGROV1 ovarian. The growth in the experiment on OVCAR-3 ovarian was 47.2%; with HS 578T breast, 68.2%; in the experiment on NCI/ADR-RES ovarian, 28.8%.

For the molecule `Cc1ccc(N=Nc2ccccc2)cc1`, the growth in the experiment with SR leukemia is 90.3%; in the experiment with RPMI-8226 leukemia, 100%; with OVCAR-8 ovarian, 106%; in the experiment on OVCAR-5 ovarian it was 99.7%; in the experiment on OVCAR-4 ovarian, 108%; in the experiment on IGROV1 ovarian, 102%. Besides, the growth with OVCAR-3 ovarian was 105%; with HS 578T breast, 103%; in the experiment on NCI/ADR-RES ovarian, 102%.

As to `O=C(CCl)Oc1ccc(OC(=O)CCl)cc1`, the growth with SR leukemia was 68.7%; with RPMI-8226 leukemia, 25.7%; with OVCAR-8 ovarian, 88.8%; in the experiment on OVCAR-5 ovarian it was 111%; in the experiment on OVCAR-4 ovarian it was 91.3%; with IGROV1 ovarian it was 93.1%. Further, the growth in the experiment on OVCAR-3 ovarian is 77.6%; in the experiment with HS 578T breast, 82.4%; in the experiment with NCI/ADR-RES ovarian, 79.4%.

Turning to `S=C(NCc1ccccc1)NCc1ccccc1`, the growth in the experiment with SR leukemia was 98.4%; in the experiment with RPMI-8226 leukemia it was 100%; in the experiment on OVCAR-8 ovarian, 94.7%; in the experiment on OVCAR-5 ovarian it was 108%; in the experiment on OVCAR-4 ovarian it was 102%; in the experiment with IGROV1 ovarian, 97.4%. The figures for the growth in the experiment on OVCAR-3 ovarian, with HS 578T breast and in the experiment on NCI/ADR-RES ovarian were 98.5%, 96.1% and 99.5%, respectively.

Consider `c1ccc(CCCCc2ccc3ccccc3n2)cc1`, for which the growth in the experiment on SR leukemia was 99.7%; with RPMI-8226 leukemia, 103%; in the experiment with OVCAR-8 ovarian, 101%; with OVCAR-5 ovarian, 97.9%; with OVCAR-4 ovarian, 111%; in the experiment on IGROV1 ovarian it was 100%. Moreover, the figures for the growth in the experiment with HS 578T breast and in the experiment with NCI/ADR-RES ovarian were 98.7% and 102%, respectively.

For `COc1ccc(/C=C2\CCCC3=C2NC(N)=NC3c2ccc(OC)cc2)cc1` (stereo not drawn), the growth in the experiment with SR leukemia is 81.9%; in the experiment on RPMI-8226 leukemia, 57.7%; in the experiment on OVCAR-8 ovarian it was 95.8%; with OVCAR-5 ovarian, 103%; with OVCAR-4 ovarian, 72.8%; in the experiment on IGROV1 ovarian, 99.7%. For the same molecule, the growth is 102% with OVCAR-3 ovarian, 112% with HS 578T breast and 90.8% in the experiment with NCI/ADR-RES ovarian.

As to `O=C(O)c1ccc(-n2cc(CNc3ccc(Cl)cc3)c(-c3ccccc3)n2)cc1`, the growth in the experiment with SR leukemia was 69.1%; with RPMI-8226 leukemia, 89.1%; with OVCAR-8 ovarian, 98.9%; with OVCAR-5 ovarian, 103%; with OVCAR-4 ovarian, 88.3%; in the experiment on IGROV1 ovarian it was 92.1%. Moreover, the results for the growth in the experiment with HS 578T breast and in the experiment on NCI/ADR-RES ovarian were 85% and 91.6%, respectively.

In the case of `CC(CN(C)C)Oc1ccccc1NC1=C(Cl)C(=O)C(Nc2ccccc2OC(C)CN(C)C)=C(Cl)C1=O` (stereo not drawn), the growth with SR leukemia was -9.43% (active); with RPMI-8226 leukemia it was -34.5% (active); with OVCAR-8 ovarian it was -85.3% (active); in the experiment on OVCAR-5 ovarian, -72.2% (active); in the experiment with OVCAR-4 ovarian, -97.6% (active); with IGROV1 ovarian, -76.4% (active). Further, the growth with OVCAR-3 ovarian was -96.2% (active); with HS 578T breast, 3.54% (active); in the experiment with NCI/ADR-RES ovarian, -24.5% (active).

For the molecule `CCN(CC)CCCC(Nc1c2ccc(Cl)cc2nc2ccc(OC)cc12)c1ccc(F)cc1` (stereo not drawn), the growth in the experiment with SR leukemia was -13.9% (active); in the experiment on RPMI-8226 leukemia it was -33.3% (active); in the experiment on OVCAR-8 ovarian, 15.2%; with OVCAR-5 ovarian it was 61.7%; in the experiment on OVCAR-4 ovarian, 12.6%; with IGROV1 ovarian it was 41.5%. For the same molecule, the growth is 108% with OVCAR-3 ovarian, 84% with HS 578T breast and 28.9% with NCI/ADR-RES ovarian.

With `CCn1c(SC/C(=N/O)c2ccccc2)nnc1-c1ccccc1`, the growth with SR leukemia is 94.8%; with RPMI-8226 leukemia, 89.7%; with OVCAR-8 ovarian, 111%; with OVCAR-5 ovarian, 96.8%; with OVCAR-4 ovarian it was 85.5%; with IGROV1 ovarian it was 106%. Besides, the figures for the growth in the experiment on HS 578T breast and with NCI/ADR-RES ovarian were 101% and 103%, respectively.
